# Laboratory results taken from PubChem BioAssay AID1159524 (National Center for Advancing Translational Sciences (NCATS), 2015).
# Out of some 410,000 compounds screened, about 5,100 (1.2%) were called active. Inconclusive results (about 8%) are left out. The call rests on the fitted dose curve; tested in HEK293T cells. The sample as a whole holds a higher share of actives than the screen did.
# Experiment: High Throughput Screening for Foot and Mouth Disease Virus Antivirals; further: read-out not given here; nearly all actives have a fitted effect of over 45% in size
# Settings: FMDV antiviral cell-based qHTS; series mostly up to 57.9 µM; activity change, negative = inhibition: at the top concentration
# On the % scale 0 is the no-effect control and ±100 the full control effect; potency means the concentration at half of the fitted maximal effect.
Structure (SMILES),"activity change, negative = inhibition",Potency
COc1cccc(-c2nc(CS(=O)(=O)CC(=O)N3CCN(c4cc(C)ccc4C)CC3)c(C)o2)c1,,20 µM (active)
Cc1ccc(-n2c(=O)c3cccnc3n2CC(=O)NCc2ccc(F)cc2)cc1C,2.88% (inactive),
CCCc1nc(SCC(=O)N2CCCC2)c2c(=O)n(C)c(=O)n(C)c2n1,-3.3% (inactive),
CCn1c(=O)c2ccccc2n(CC(=O)N2CCCc3ccccc32)c1=O,-17.3% (inactive),
CC(C)NC(=O)N1CC[C@@]2(CCCN(C(=O)c3ccco3)C2)C1,0.879% (inactive),
CCCCC(O)(CCCC)C(=O)NN(C(=O)CCl)c1ccccc1,,31.6 µM (active)
COc1ccc(C(=O)Nc2nc(-c3ccc(S(=O)(=O)N4CCOCC4)cc3)cs2)cc1,,7.94 µM (active)
O=C(CC(c1cccs1)N1Cc2ccccc2C1=O)Nc1ccc(F)cc1F (stereo unspecified),23.6% (inactive),
O=C(c1cc(C(F)(F)F)cc(C(F)(F)F)c1)N1CCC2(CCCN(Cc3ccncc3)C2)CC1,-13.6% (inactive),
CN(Cc1cccc2ncccc12)C(=O)c1cnn(-c2nccc(-c3ccccc3F)n2)c1C1CC1,,3.98 µM (active)
CN1CCN2c3ccccc3Cc3ccccc3[C@@H]2C1,-8.38% (inactive),
Cc1cccc(OCCSc2nc3ccc(NC(=O)COc4ccccc4C)cc3s2)c1,0% (inactive),
CCN(C(=O)Nc1cccc2ccccc12)c1ccccc1,-16.1% (inactive),
O=C(NCc1ccccc1)C(=O)NCC(c1ccco1)S(=O)(=O)c1ccc(Cl)cc1 (stereo unspecified),,31.6 µM (active)
COc1ccc(CNC(=O)CC2Oc3ccc(C)cc3NC2=O)cc1 (stereo unspecified),-14.7% (inactive),
CCc1nc2c(OCc3cccc(OC)c3)cccn2c1N(C)C(=O)C(C)C,-16.8% (inactive),
O=c1ccn([C@@H]2O[C@H](COP(=O)(O)OP(=O)(O)OP(=O)(O)O)[C@@H](O)[C@H]2O)c(=O)[nH]1,-14% (inactive),
COc1ccc2c(c1)NC(=O)C2CC(=O)N1CCOc2c(cc(-c3cnc4ccccc4c3)cc2OC)C1 (stereo unspecified),-23.5% (inactive),
O=C1NS(=O)(=O)c2ccccc21,-10% (inactive),
COc1cccc(N2CCN(C(=O)Nc3ccc4c(c3)NC(=O)CO4)CC2)c1,-24.9% (inactive),
Cn1cnc([N+](=O)[O-])c1Sc1n[nH]c(N)n1,-7.25% (inactive),
N#Cc1ccc(CN2CCCC3(CCN(C(=O)c4ccco4)CC3)C2)cc1,-10.4% (inactive),
CCC(C)(C)N=C(NC#N)Nc1cccnc1,-21.6% (inactive),
CCOc1ccccc1NC(=O)C1=C(C)Nc2ncnn2C1c1ccc(NC(C)=O)cc1 (stereo unspecified),2.66% (inactive),

Structure (SMILES),"activity change, negative = inhibition",Potency
COc1ccc(C(=O)NC2CCCc3c2cnn3-c2cccc(C)c2C)c(OC)n1 (stereo unspecified),,17.8 µM (active)
COc1ccc(-c2nc3cnc(Oc4ccccc4)nc3n(Cc3cccs3)c2=O)cc1,5.33% (inactive),
FC(F)(F)c1cccc(-c2cn[nH]c2C2CCCN(Cc3cccn3-c3ccccn3)C2)c1 (stereo unspecified),-11.1% (inactive),
CCN1/C(=C\c2ccc3ccccc3[n+]2CC)Sc2cc(C)ccc21,,35.5 µM (active)
NCCCCCC(=O)N/N=C/c1ccc2nccnc2c1,6.75% (inactive),
O=C(NC1(C(F)(F)F)N=C(c2ccccc2)N(C2CCCCC2)C1=O)c1ccccc1F (stereo unspecified),-26.5% (inactive),
COC(=O)c1ccccc1NC(=O)Cn1c(=O)cc(C)c2c(C)nn(-c3cccc(Cl)c3C)c21,-15.1% (inactive),
CCn1cc(CN2CCC(C(=O)Nc3cccc(-c4cccc(Cl)c4)c3)CC2)c(C)n1,-17.4% (inactive),
COc1ccc(NC(=O)CSc2nccn2C2CCCC2)cc1OC,-3.75% (inactive),
c1ccc(CC2CCN(c3nc4ccccc4n4cnnc34)CC2)cc1,-18.3% (inactive),
Cc1ccc(CNC(=O)c2c(O)nc3c(C)cccn3c2=O)cc1,13.2% (inactive),
COCCn1c(=O)c(-c2ccc(OC)cc2)nc2cnc(Oc3cccc(Cl)c3)nc21,6.66% (inactive),
CCOC(=O)CSc1nc2ccc(C)cc2n2cnnc12,18.6% (inactive),
Nc1nc(/C(=C/CC(=O)O)C(=O)N[C@@H]2C(=O)N3C(C(=O)O)=CCS[C@H]23)cs1,-8.05% (inactive),
CCOC(=O)N1CCN(C(=O)C2CCN(c3ncnc4c3sc3cccc(F)c34)CC2)CC1,,14.1 µM (active)
Cc1ccc(S(=O)(=O)c2cn(Cc3ccccc3)c3cc(N4CCCC4)c(F)cc3c2=O)c(C)c1,-5.03% (inactive),
N#Cc1cccc(-c2nc3cnc(N4CCNCC4)nc3n(C3CC3)c2=O)c1,-8.75% (inactive),
N#CCCn1cnc2ccccc21,-16% (inactive),
C=C1C(=O)C23C(O)C1CCC2[C@]12COC3(O)C(O)C1C(C)(C)CC[C@H]2O (stereo partly specified),,28.2 µM (active)
Cc1ccc(-c2nn(CC(C)(C)C)c3ncnc(N)c23)cc1,-19.5% (inactive),
COc1ccc(-c2csc3nc(-c4ccccc4F)oc(=O)c23)cc1OC,,20 µM (active)
COc1cc(NC(=O)Cn2c(=O)n(Cc3ccco3)c(=O)c3oc4ccccc4c32)cc(OC)c1,-14.1% (inactive),
NS(=O)(=O)c1ccc(CCNC(=O)c2ccc(Cl)c(S(=O)(=O)N3CCCCCC3)c2)cc1,,14.1 µM (active)
O=C(c1ccc2c(c1)N(Cc1ccc(Cl)cc1)C(=O)c1ccccc1S2(=O)=O)N1CCCCC1,-18.2% (inactive),

Structure (SMILES),"activity change, negative = inhibition",Potency
CC(=O)Nc1ccc(C(=O)NNC(=O)CCCCC(=O)NNC(=O)c2ccc(NC(C)=O)cc2)cc1,-0.805% (inactive),
CC(=O)Nc1c(C)nn(-c2ccccc2)c1N1CCC(C(=O)Nc2cc(Cl)ccc2C)CC1,-1.41% (inactive),
COc1ccc2c3c1OC1CC(O)C=C[C@@]31CCN(C)C2 (stereo partly specified),-8.42% (inactive),
CCOC(=O)c1ccc(NC(=O)c2nc(SCc3ccc(F)cc3)ncc2Cl)cc1,-13.5% (inactive),
CCc1ccccc1NC(=O)Cn1c(=O)n(CC2CCC(C(=O)NCCc3ccccc3)CC2)c(=O)c2ccccc21 (stereo unspecified),0.675% (inactive),
O=S(=O)(NCCc1nnc2ccc(SCc3ccc(Cl)cc3Cl)nn12)c1ccccc1,-15.5% (inactive),
COc1ccc(C2=NS(=O)(=O)N(C)C(C(=O)N3CCCCC3)=C2)cc1,-9.97% (inactive),
Cn1c(=O)c2c(nc(OCc3cccnc3)n2Cc2ccccc2)n(C)c1=O,-27% (inactive),
CC(NS(=O)(=O)c1ccc(Br)cc1)C(=O)NCC1CCCO1 (stereo unspecified),,1 µM (active)
COc1ccccc1NC(=O)c1oc2ccccc2c1NC(=O)COc1ccccc1OC,2.02% (inactive),
COc1cccc(NC(=O)N2CCN(C(=O)c3nsc4ccccc34)CC2)c1,,inactive
CCCc1[nH]nc2c1C(c1ccc(Br)s1)C(C#N)=C(N)O2 (stereo unspecified),,25.1 µM (active)
CCc1c(C)sc(NC(=O)C2c3ccccc3Oc3ccccc32)c1C(=O)OC(C)C,0% (inactive),
COC(=O)c1cnc(N2CCN(c3ccccc3OC)CC2)c2ccccc12,-10.8% (inactive),
COc1ccccc1Nc1cc(C(=O)NCCCN(C)C2CCCCC2)c2ccccc2n1,-28.5% (inactive),
COc1cccc(C(=O)N(Cc2cccc(Cl)c2)Cc2ccco2)c1,0% (inactive),
Cc1ccc(CS(=O)(=O)CCC(=O)NC2CC2)cc1,-10.8% (inactive),
Cn1c(=O)c2c(SCC(=O)NCC3CCCO3)nc(-c3ccccc3F)nc2n(C)c1=O (stereo unspecified),-22.6% (inactive),
CCCc1ccc(-c2c(C)sc(NC(=O)c3ccnn3C)c2C#N)cc1,,15.8 µM (active)
COc1ccc(CNC(=O)COC(=O)c2c(C)nn(-c3ccccc3)c2C)cc1OC,,39.8 µM (active)
CCC(C)(C)NC(=O)CN(C(=O)C(=O)Nc1ccc2c(c1)OCCO2)C(C)(C)CC,12.4% (inactive),
CCC1CN(CCNC(=O)c2ccsc2)Cc2cc(OC)ccc2O1 (stereo unspecified),10.6% (inactive),
COc1ccc(CCNC(=O)C2CCCN2C(=O)Nc2ccccc2)cc1OC (stereo unspecified),-5.27% (inactive),
COc1ccc(-c2cc(C(=O)NCc3cc(OC)c(OC)c(OC)c3)[nH]n2)cc1,-9.02% (inactive),

Structure (SMILES),"activity change, negative = inhibition",Potency
CCOC(=O)N1CCN(Cc2ccc3c(c2)CN(C(=O)c2cccc(-n4cccn4)c2)CCO3)CC1,-23.1% (inactive),
N#CC1=C(N)Oc2cc(O)ccc2C1C1CCCCC1 (stereo unspecified),-23.5% (inactive),
CC(=O)Nc1cc(C(=O)N2CCc3c(Cl)cccc3C2)cc2ncn(CCc3ccccn3)c12,-13.7% (inactive),
CCC(C)C(=O)O[C@@H]1C[C@@]2(C)C(c3ccoc3)OC(=O)CC23OC2(C)O[C@@]14[C@@]1(C)C(CC(=O)OC)C5(C)CC1(O)C(O)(C5OC(=O)C1(C)OC1C)C(OC(C)=O)[C@@]34O2 (stereo partly specified),-13.6% (inactive),
CCc1nc2c(OCc3ccc(Cl)cc3Cl)cccn2c1N(C)C(=O)C(C)C,,31.6 µM (active)
COc1ccc2[nH]cc(CCNc3nc(-c4cccc(NS(C)(=O)=O)c4)nc4ccccc34)c2c1,-8.4% (inactive),
Cc1ccc(Cn2cc(CN3CC(N4CCN(C)CC4)CS3(=O)=O)nn2)cc1 (stereo unspecified),-21.6% (inactive),
O=C(CSc1c2c(nc3ccc(Cl)cc13)CCCC2)NCc1ccco1,,25.1 µM (active)
CCOc1ccc(C(=O)c2cn(Cc3ccc(F)cc3)c3ccc(F)cc3c2=O)cc1,-2.69% (inactive),
O=C(/C=C/c1cnc2ccccc2n1)NC1CCCCCC1,36.2% (inactive),
CC(C)c1csc(CN2CCC(CO)(Cc3ccccc3)CC2)n1,-8.62% (inactive),
Cc1cccc2nc(CSc3nc4[nH]ncc4c(=O)n3-c3cccc(Cl)c3)cc(=O)n12,,15.8 µM (active)
COc1ccc(OCc2ccc(-c3nc(C#N)c(N4CCN(c5ccccc5)CC4)o3)o2)cc1,-19.7% (inactive),
COc1cccc(Nc2ncc3ncc(=O)n(C4CC4)c3n2)c1,15.6% (inactive),
CN(Cc1ccco1)c1cc(-c2ccccc2C(F)(F)F)ncn1,15.7% (inactive),
COc1ccccc1C1CN(CCNC(=O)C2=CCCC2)Cc2ccccc2O1 (stereo unspecified),34.4% (inactive),
CCN(C(=O)c1sc2cc(OC)ccc2c1Cl)c1ccccc1,-22.9% (inactive),
CC1CN/C(=C\C(=O)c2ccc(Br)cc2)C(=O)N1 (stereo unspecified),,12.6 µM (active)
CC(=O)N(CN1C(=O)C2C3C=CC(C3)C2C1=O)c1cccc(Cl)c1 (stereo unspecified),5.14% (inactive),
O=C1/C(=C\c2cccnc2)CN(Cc2ccccc2)C/C1=C\c1cccnc1,,6.31 µM (active)
COc1ccc(OC)c(CNC(=O)CN2C(=O)CCn3nc(-c4cn(C)c5ccccc45)cc32)c1,-24.5% (inactive),
CCOC(=O)C1CCCN(C(=O)c2ccc(-n3ccc4ccccc43)s2)C1 (stereo unspecified),-12.6% (inactive),
Cc1cc(C)n(CC(C)NCc2c(C(=O)N3CCOCC3)nc3c(C)cccn23)n1 (stereo unspecified),7.32% (inactive),
CCOc1ccc(-c2ccc(SCC(=O)N3CCOCC3)nn2)cc1,-17.8% (inactive),
